Assay outcomes (PubChem BioAssay)
Only a selection was taken, and hits are over-represented in it overall.
LmPK inh – qHTS Assay for Inhibitors of Leishmania Mexicana Pyruvate Kinase (LmPK). purified LmPK, Kinase-Glo ATP luminescence, 1 h. Potency, µM (top dose mostly 57.5 µM), for the others: at the top dose activity change, negative = inhibition, actives largely listed as inhibitors. actives 0.37% (n = 290,000). AID 1721, 2009; also: potency is read from the fitted curve at half-maximal effect; % is scaled to controls: 0 for no effect and ±100 for the full control effect
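Purified LmPK (0.1 nM) converted ADP (0.1 mM) to ATP with PEP (0.5 mM) in imidazole buffer pH 7.2 with KCl and MgCl2, 1 h at room temperature. ATP was read by Kinase-Glo luminescence; data normalized to uninhibited and no-enzyme controls.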
FBPA Giardia inh – qHTS Assay for Inhibitors of Fructose-1,6-bisphosphate Aldolase from Giardia Lamblia; A8B2U2; Potency, µM (doses to about 59.6 µM), for the others: at the highest dose activity, negative = inhibition, hits mostly inhibitors; actives 0.71% (n = 290,000); purified Giardia FBPA; also: potency is read from the fitted curve at half-maximal effect; % is scaled to controls: 0 for no effect and ±100 for the full control effect; nearly all actives have a fitted effect of over 55% in size
Target sequence (A8B2U2 whole entry, looked up): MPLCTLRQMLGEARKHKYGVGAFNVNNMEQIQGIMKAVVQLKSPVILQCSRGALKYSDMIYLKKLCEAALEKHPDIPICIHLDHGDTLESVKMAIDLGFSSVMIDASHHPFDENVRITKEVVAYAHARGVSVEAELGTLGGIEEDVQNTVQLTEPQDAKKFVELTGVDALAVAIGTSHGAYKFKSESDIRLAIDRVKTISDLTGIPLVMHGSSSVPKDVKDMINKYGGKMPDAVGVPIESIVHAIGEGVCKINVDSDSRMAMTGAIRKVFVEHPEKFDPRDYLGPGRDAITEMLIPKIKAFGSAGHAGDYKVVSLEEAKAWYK
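Giardia FBPA (40 nM reagent) was preincubated 10 min at RT with compound (up to 57.5 uM final), then substrate plus GAPDH/TPI/NAD/arsenate coupling system with diaphorase/resazurin was added; resorufin fluorescence (525/598 nm) was read after 20 min.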
Shiga toxin inh – A qHTS for Small Molecule Inhibitors of Shiga Toxin; inhibition, % at 38.7 µM; Vero cells, Shiga toxin protein synthesis inhibition reporter; AID 2315, 2010; actives 9.2% (n = 290,000); in the data active = inhibition mostly above about 28%, no sharp cut-off; inactive = mostly below about 43%; also: 0% is about no effect
TbPYK inhibitor – qHTS of Trypanosoma Brucei Inhibitors; pyruvate kinase (Trypanosoma brucei), Q57TT1; TbPYK enzyme, Kinase-Glo Plus ATP luminescence, 45 min; Potency, µM (doses to about 76.8 µM), for the others: at the highest dose activity, negative = inhibition, most hits filed as inhibitors; actives 0.12% (n = 410,000); AID 624173, 2012; also: potency is read from the fitted curve at half-maximal effect; % is scaled to controls: 0 for no effect and ±100 for the full control effect; nearly all actives have a fitted effect of over 50% in size
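Readout: single end-point luminescence (Kinase-Glo Plus, 10 min). Reaction conditions were TbPYK/substrate plus 130 uM ADP, 45 min at RT, pH 7.2 TEA buffer. No-enzyme wells served as controls, and data were normalized before concentration-response fitting.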
RE007 growth inh – qHTS Assay for Inhibitors of the HIV-1 protein Vpr. S. pombe RE007 Vpr strain, BacTiter-Glo ATP luminescence, 24 h. AID 651644, 2012. Potency, µM (titrated, usually from 92.2 µM), without a hit: at the highest dose activity change, negative = less growth, actives largely listed as inhibitors. actives 0.21% (n = 360,000); active = well fitted falling curve with a large enough effect; inconclusive = small, poorly fitted or top-dose-only effect; inactive = no such curve, though single readings can be large or run the other way; also: potency is read from the fitted curve at half-maximal effect; % is scaled to controls: 0 for no effect and ±100 for the full control effect; nearly all actives have a fitted effect of over 50% in size
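Fission yeast strain RE007, carrying one chromosomally integrated HIV-1 vpr copy, was seeded at OD 0.01 in PMG+AL medium with 23 nL pinned compound. After 24 h at 30 °C and 99% humidity, viability was read by BacTiter-Glo luminescence.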
CHX counter – Cycloheximide Counterscreen for Small Molecule Inhibitors of Shiga Toxin; cell reporter, cycloheximide protein synthesis inhibition counterscreen; max response, %; actives 12% (n = 300,000); in the data active = max response mostly above about 13%, no sharp cut-off; inactive = mostly below about 14%; also: read at 38.3 µM for the half of the compounds with a filed dose; 0% is about no effect
Numbers without * were called inactive; u = inconclusive; x = not tested or not shown; + = active, no number; [ ] = remark or other dose. Unless noted, calls follow the shape of the dose curve; as a rule, active = well fitted curve in the direction sought with a large enough effect; inconclusive = small, poorly fitted or top-dose-only effect, or another doubt; inactive = no such curve, though single readings can be large; an effect the other way counts as inactive or inconclusive.

SMILES	LmPK inh	FBPA Giardia inh	Shiga toxin inh	TbPYK inhibitor	RE007 growth inh	CHX counter
O=C(CSc1nnc(C2CC2)n1CC1CCCO1)Nc1ccc(Cl)cc1 (centres undefined)	2.0%	5.0%	31.4*	0.4%	-10.9%	12.9
CCOCc1nnc(NC(=O)c2ccc3c(c2)OCO3)s1	x	x	x	-7.6%	7.5%	x
O=C1CCN(c2ncccc2[N+](=O)[O-])CC1	1.7%	-0.5%	-7.2	4.9%	12.6%	-2.2
CC[C@]1(c2ccccc2)NC(=O)NC1=O	x	-5.1%	-3.7	x	x	9.9
COc1ccccc1-n1c(-c2cn(C)nc2C)n[nH]c1=S	22.4µM*	u	14.1	u	-18.2%	-1.6
CCn1nc(C(=O)OCC(=O)Nc2nc(-c3ccc(OC)cc3)cs2)c2ccccc2c1=O	-0.6%	-0.4%	49.8*	-3.2%	22.5%	46.4*
COC(=O)Nc1ccc2c(c1)Nc1ccccc1CC2	7.9%	10.1%	x	-3.0%	14.4%	+
Cc1ccsc1/C=N/NC(=S)NCCc1ccccc1	5.8%	1.7%	30.6*	-4.9%	-16.3%	32.5*
COc1ccc(CNC(=O)c2cc3ccccn3n2)c(OC)c1	x	x	x	-0.5%	x	x
COc1ccc(N2C(=O)CSC23C(=O)N(CC(=O)NCCc2ccccc2)c2ccccc23)cc1 (centres undefined)	x	x	x	-1.7%	x	x
NC(=O)C(c1ccc(F)cc1)c1ccc(C(=O)c2ccccc2)cc1 (centres undefined)	3.7%	8.9%	-13.8	-2.6%	11.5%	-3.2
O=C(Nc1ccccc1C(=O)N/N=C/c1ccco1)c1ccc(F)cc1	15.8µM*	-16.3%	14.4	-1.2%	22.4µM*	15.1
Cc1nc(NC(=O)/C=C/c2ccccc2)n[nH]1	-8.9%	8.4%	22.1	0.3%	1.2%	15.5*
Cc1cc(-c2nnc(-c3cccc(C(F)(F)F)c3)o2)no1	-2.0%	4.5%	76.6*	0.4%	-8.6%	43.8*
CCCOc1ccc(N/C=C/C(=O)c2ccc(OC)c(OC)c2)cc1	0.6%	22.3%	11.2	-3.2%	-1.5%	-0.9
Cc1nnc(NC(=O)c2ccc3c(c2)OCO3)s1	-9.1%	-7.6%	55.6*	4.1%	-3.7%	39.3*
COc1ccc(N2CCN(C(=O)c3ccc(C)c(NC(=O)c4nsc5ccccc45)c3)CC2)cc1	x	x	x	2.1%	x	x
CCCCCCCCCCCCCCCCOCC(CO)OC(C)=O (centres undefined)	x	3.2%	x	x	x	x
CCc1ccc(-c2ccc(C(=O)C(F)(F)F)[nH]2)cc1	1.0%	-0.2%	125.8*	3.1%	7.3%	64.3*
Cc1cccc(Nc2nc(C)nc3c2oc2ccccc23)c1	0.7%	-29.9%	42.4	4.4%	-18.3%	18.6*
CCC(CC)c1nnc(NC(=O)C2CCCO2)s1 (centres undefined)	-3.5%	-6.9%	17.4	1.1%	6.2%	18.6*
COc1ccccc1Cc1nc(-c2cccnc2)no1	1.1%	4.8%	55.4*	-3.4%	-10.0%	36.9*
CCOC(=O)C1CCN(C(=O)Cn2ncc3c4ccccc4n(Cc4ccccc4F)c3c2=O)CC1	x	x	x	-4.2%	x	x
O=C(O)c1ccc(N/N=C/c2cc3cc4c(cc3nc2Cl)OCCO4)cc1	-22.1%	-18.0%	-2.3	-6.0%	-0.3%	11.7*
Cc1ccc(C(=O)N2CCc3ccccc32)cc1C	x	x	x	-0.5%	-15.6%	x
SMILES	LmPK inh	FBPA Giardia inh	Shiga toxin inh	TbPYK inhibitor	RE007 growth inh	CHX counter
CN1CCN(c2ccc(NC(=O)COc3ccccc3)cc2Cl)CC1	-1.0%	9.7%	82.6*	-16.0%	10.9%	44.0*
O=C(CNC(=O)c1ccccc1F)N/N=C/c1cccnc1	-2.1%	15.2%	16.5	4.9%	4.0%	30.8*
Cc1ccccc1-c1noc(-c2ccccc2C(=O)NCc2ccco2)n1	1.7%	0.4%	60.0*	-11.0%	4.0%	18.4*
O=C1C(Nc2ccccc2)=C/C(=N/S(=O)(=O)c2cccs2)c2ccccc21	-19.2%	u	15.9	-20.5%	u	11.0
CCCCOC(=O)c1ccc(O)cc1	-4.6%	-1.2%	14.3	-4.8%	19.6%	11.3
Cc1ccc(NC(=O)Nn2cnnc2)cc1Cl	-0.8%	x	-2.7	0.0%	-16.6%	-1.1
CCN(CC)S(=O)(=O)c1ccc(C(=O)Nc2cc(C)cc(C)c2)cc1	3.9%	0.0%	-12.8	-1.4%	-8.2%	-2.2
CN(C)C(=O)NC1c2ccccc2-c2ccccc21	0.0%	-7.0%	3.4	-5.1%	17.3%	-1.9
COc1cccc(/C=N/Nc2snc(SC)c2C#N)c1	-6.4%	-1.5%	66.8*	u	-10.5%	27.0*
COc1ccc2c(=O)cc(C(F)(F)C(F)(F)F)oc2c1	5.8%	7.5%	-8.7	2.9%	-2.1%	8.2
C/C(CCC1CC(C)OC1=O)=N/Nc1nc(-c2ccccc2)cs1 (centres undefined)	1.0%	u	44.1*	-0.1%	190.2%	21.8*
CC(C)NC(=O)COC(=O)c1ccc(Oc2ccccc2)cc1	4.6%	-9.6%	-5.7	10.1%	-3.4%	3.5
C=CCn1c(C)nc2c(sc3nc4c(cc32)COC(C)(C)C4)c1=O	-6.4%	-7.9%	49.9*	-6.0%	23.9%	43.5*
COc1ccc(-n2nc(C(=O)NCC(=O)N3CCN(c4ccccc4F)CC3)c3ccccc3c2=O)cc1OC	-3.7%	x	22.1	-2.7%	-13.1%	24.6*
COc1ccc(OCc2nc3ccccc3[nH]2)cc1	17.8µM*	-1.6%	152.1*	-8.6%	-2.5%	30.2
CCCn1c2ccccc2c2cnn(CC(=O)N3CCN(c4ccccc4)CC3)c(=O)c21	x	x	x	-1.4%	x	x
CCCCc1ccc(NC(=S)NCC2CCCO2)cc1 (centres undefined)	0.2%	-0.6%	32.8*	-5.0%	0.5%	8.8*
Cc1cccn2cc(COc3ccc(-c4ccccc4)cc3)nc12	-28.6%	8.1%	68.2*	-8.2%	u	71.4*
O=C(Nc1nc2ccc(F)cc2s1)c1nc(S(=O)(=O)Cc2ccccc2F)ncc1Cl	x	x	x	5.8%	x	x
CCOc1ccc(-c2ccc(SCC)nn2)cc1	11.2µM*	1.1%	75.4*	u	-7.7%	29.2*
Clc1ccccc1Nc1nc(-c2ccncc2)nc2ccccc12	-0.9%	-7.9%	-13.7	-6.8%	-1.0%	-4.6
CC(Sc1cccc[n+]1[O-])C(=O)Nc1cccc([N+](=O)[O-])c1 (centres undefined)	7.0%	-0.1%	19.4	-6.4%	3.6%	16.3*
CCn1c(NC(=O)c2ccccc2)nc2ccccc21	2.9%	-0.5%	86.4*	0.4%	-6.3%	30.6*
Cc1ccc(NC(=O)C(=O)NNC(=O)c2cccs2)cc1	-4.6%	u	37.8	1.5%	-15.2%	28.9*
Cc1cccc(S(=O)(=O)c2cn(C)c3cc(N4CCC(C)CC4)c(F)cc3c2=O)c1	x	x	x	0.4%	x	x
COc1ccc(C(=O)COC(=O)c2ccco2)cc1	u	-0.2%	50.4*	-15.4%	u	43.4*
O=C(Nc1ccc(C(=O)N2CCCc3ccccc32)cc1)c1cccs1	0.1%	-7.5%	11.8	3.5%	4.3%	-0.8
